We go through four molecules from PubChem BioAssay.

Calls of active or inactive are those of the source. Unless noted, no rule for the calls is given here.

The subject of experiment [1] is Wnt5a (protein binding on small-molecule microarray). Description: small molecules binding Wnt5a protein – biophysical, small-molecule microarray, 635/667 nm fluorescence, primary screen (AID 1142).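 Also: fluorescence read at 667 nm with signal to noise per printed feature.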 As to conditions: 635 nm fluorescence, higher = more signal.
Experiment [2] can be described thus: ATP-based viability of Huh7 replicon cells – cell-based, CellTiter-Glo luminescence, basal, 48 h, cytotoxicity control for HCV replication inhibitor project, primary screen (AID 1143).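 Also: Huh7 hepatoma cells carrying a hepatitis C replication reporter with no stimulus; test concentration not given here.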 Conditions: higher = more signal, called active from +8 up or from −8 down. For orientation: A replicon is a self-replicating genome or part of one, used to study replication in cells.

Experiment [3] is described as follows: Pseudomonas biofilm growth suppression – PAO1 strain, BacTiter-Glo luminescence, LB-PBS, primary screen (AID 1144). Conditions: P. aeruginosa PAO1 biofilm, 12 h, higher = more signal.
Experiment [4] can be described thus: basal CRE-LacZ reporter activity in PC12 – cell-based, unstimulated, primary screen (AID 1145). Conditions: no forskolin, luminescence, 4.5 h, higher = more signal, called active from +8 up or from −8 down.
Experiment [5] can be described thus: forskolin-driven CRE-LacZ activity in PC12 – cell-based, CRE-LacZ reporter, forskolin-stimulated, primary screen (AID 1146).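 Also: PC12 cells with 6xCRE LacZ reporter stimulated by forskolin 10 µM; beta-galactosidase reporter signal reflecting CREB driven transcription.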 Conditions: luminescence, 4.5 h, higher = more signal, called active from +8 up or from −8 down.
Experiment [6] concerns the target Streptavidin (Streptomyces avidinii) (UniProt P22629). Description: compounds binding control protein streptavidin – biophysical, small-molecule microarray, 635/667 nm fluorescence, artefact control for SMM compound annotation, primary screen (AID 1147).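 Also: signal reflects streptavidin binding to arrayed compounds as a control protein.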 Conditions: higher = more signal.
Experiment [7] is described as follows: probe aInhba binding on compound microarray – biochemical, small-molecule microarray, 635/667 nm fluorescence, primary screen (AID 1148).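 Also: score merges 667nm spot fluorescence with signal-to-noise for antibody binding to printed compounds.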 Conditions: higher = more signal.
Experiment [8] has as its target Torsin-1A (Homo sapiens) (UniProt O14656). Description: TOR1A wild-type binding on microarray – cell lysate, small-molecule microarray, lysate, 635/667 nm, primary screen (AID 1149). Conditions: COS7 hTOR1A-WT lysate, 635 nm fluorescence, higher = more signal.
For experiment [9] the target is unchanged. As to the kind of experiment: torsin A mutant lysate binding on microarrays – cell lysate, small-molecule microarray, COS7 lysate, 635/667 nm fluorescence, primary screen (AID 1150).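 Also: score pools 667 nm emission and signal to noise measuring lysate protein binding.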 As to conditions: COS7 hTOR1A mutant lysate, 635 nm fluorescence, higher = more signal.
For experiment [10], the system named is Sonic hedgehog protein (Shh). As to the kind of experiment: Sonic hedgehog microarray binding compounds – biochemical, small-molecule microarray, 635/667 nm fluorescence, primary screen (AID 1151).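 Also: Shh protein binding to compounds spotted on small-molecule microarray slides; score combines spot fluorescence intensity with signal-to-noise across triplicate slides.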 As to conditions: 635 nm fluorescence, higher = more signal.
A short description of experiment [11]: optical density shifts of acrAB sulA E. coli – strain DRC41, OD650, 48 h, E. coli filamentation inducer project, primary screen (AID 1152).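 Also: E. coli MC1000 strain DRC41 lacking acrAB efflux pump and sulA.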 As to conditions: higher = more signal, called active from +8 up or from −8 down.
The nature of experiment [12]: probe aLefty1 binding on compound microarray – biochemical, small-molecule microarray, 635/667 nm fluorescence, primary screen (AID 1153).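 Also: score merges spot fluorescence with signal-to-noise ratio from the scanned slide images.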 As to conditions: higher = more signal.
A short description of experiment [13]: plasmodial surface anion channel blockers, osmotic lysis – cell-based, P. falciparum Indochina, OD700, 1 h, primary screen (AID 1154). Conditions: P. falciparum Indochina infected RBC osmotic lysis, higher = more signal, called active from +8 up or from −8 down.
The nature of experiment [14]: plasmodial surface anion channel blockers, osmotic lysis – cell-based, P. falciparum Indochina, OD700, 2 h, primary screen (AID 1155).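 Also: lysis reports solute entry through the parasite surface anion channel PSAC.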 Conditions: P. falciparum Indochina infected erythrocytes, higher = more signal, called active from +8 up or from −8 down.
A short description of experiment [15]: changes in parasitized red cell lysis, either direction – P. falciparum Indochina, OD700, 3 h, PSAC antagonist project, primary screen (AID 1156). As to conditions: P. falciparum-infected erythrocytes, osmotic lysis, higher = more signal, called active from +8 up or from −8 down.
Experiment [16] in a line: plasmodial surface anion channel blockers, osmotic lysis – cell-based, P. falciparum Indochina, OD700, 18 h, primary screen (AID 1157). Conditions: P. falciparum Indochina infected erythrocytes, osmotic lysis OD700, 18 h; higher = more signal, called active from +8 up or from −8 down.
The nature of experiment [17]: S6 kinase pathway phospho-S6 level changes – cell-based, A549, cytoblot, luminescence, serum-stimulated, primary screen (AID 1158).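 Also: serum-stimulated A549 lung adenocarcinoma cells; signal is phosphorylated S6 detected by cytoblot immunostaining with HRP secondary.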 As to conditions: 5 h, higher = more signal.
Experiment [18] addresses NADPH oxidase 2 (Homo sapiens) (UniProt P04839). As to the kind of experiment: compounds shifting NOX2 Amplex Red fluorescence – cell-based, HEK293-NOX2, PMA-stimulated, NOX inhibitor project, primary screen (AID 1159). Also: test concentration not given here. Conditions: 45 min, higher = more signal, called active from +8 up or from −8 down.
The target of experiment [19] is NADPH oxidase 4 (Homo sapiens) (UniProt Q9NPH5). Description: compounds shifting NOX4 Amplex Red fluorescence – cell-based, HEK293-NOX4, tetracycline-induced, NOX inhibitor project, primary screen (AID 1160). Conditions: HEK293-NOX4, Amplex Red H2O2 fluorescence, 45 min; higher = more signal, called active from +8 up or from −8 down.
Chain of NADPH oxidase 4 (Homo sapiens) (Q9NPH5 whole entry, looked up): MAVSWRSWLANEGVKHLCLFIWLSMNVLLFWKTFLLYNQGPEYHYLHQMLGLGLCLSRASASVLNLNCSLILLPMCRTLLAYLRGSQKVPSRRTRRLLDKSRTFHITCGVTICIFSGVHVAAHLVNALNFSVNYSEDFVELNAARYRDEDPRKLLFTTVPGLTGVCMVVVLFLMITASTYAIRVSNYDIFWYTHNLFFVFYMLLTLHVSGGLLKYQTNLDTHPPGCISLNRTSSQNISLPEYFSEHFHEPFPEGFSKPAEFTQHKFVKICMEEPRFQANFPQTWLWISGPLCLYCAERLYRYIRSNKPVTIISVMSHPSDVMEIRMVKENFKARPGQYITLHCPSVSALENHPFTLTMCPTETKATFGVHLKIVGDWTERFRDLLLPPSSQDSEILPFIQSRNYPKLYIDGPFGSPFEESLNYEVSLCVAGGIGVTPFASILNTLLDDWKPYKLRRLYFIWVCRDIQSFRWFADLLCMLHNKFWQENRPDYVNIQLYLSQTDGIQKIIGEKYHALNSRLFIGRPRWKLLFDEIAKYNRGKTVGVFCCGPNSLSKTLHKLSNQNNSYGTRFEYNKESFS
Experiment [20] concerns the target NADPH oxidase 5 (Homo sapiens) (UniProt Q96PH1). Description: compounds shifting NOX5 Amplex Red fluorescence – cell-based, HEK293-NOX5, NOX inhibitor project, primary screen (AID 1161). Conditions: HEK293-NOX5, ionomycin, 45 min, higher = more signal.

Chain of NADPH oxidase 2 (Homo sapiens) (P04839 whole entry, looked up): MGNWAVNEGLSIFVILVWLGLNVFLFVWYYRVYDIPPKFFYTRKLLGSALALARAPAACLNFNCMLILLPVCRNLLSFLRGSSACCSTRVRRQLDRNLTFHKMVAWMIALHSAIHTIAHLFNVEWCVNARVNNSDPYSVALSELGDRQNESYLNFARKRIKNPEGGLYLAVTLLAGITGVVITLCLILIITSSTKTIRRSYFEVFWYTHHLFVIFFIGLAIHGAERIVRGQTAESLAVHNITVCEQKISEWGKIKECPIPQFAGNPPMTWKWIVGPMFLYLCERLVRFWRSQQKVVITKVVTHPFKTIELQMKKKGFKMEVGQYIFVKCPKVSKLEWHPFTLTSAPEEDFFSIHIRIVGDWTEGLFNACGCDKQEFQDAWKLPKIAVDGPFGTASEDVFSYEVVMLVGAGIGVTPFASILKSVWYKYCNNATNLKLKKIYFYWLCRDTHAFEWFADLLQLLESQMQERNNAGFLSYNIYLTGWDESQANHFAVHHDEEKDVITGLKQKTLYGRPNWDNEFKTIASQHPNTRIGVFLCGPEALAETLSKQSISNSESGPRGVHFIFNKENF
Chain of Torsin-1A (Homo sapiens) (O14656 whole entry, looked up): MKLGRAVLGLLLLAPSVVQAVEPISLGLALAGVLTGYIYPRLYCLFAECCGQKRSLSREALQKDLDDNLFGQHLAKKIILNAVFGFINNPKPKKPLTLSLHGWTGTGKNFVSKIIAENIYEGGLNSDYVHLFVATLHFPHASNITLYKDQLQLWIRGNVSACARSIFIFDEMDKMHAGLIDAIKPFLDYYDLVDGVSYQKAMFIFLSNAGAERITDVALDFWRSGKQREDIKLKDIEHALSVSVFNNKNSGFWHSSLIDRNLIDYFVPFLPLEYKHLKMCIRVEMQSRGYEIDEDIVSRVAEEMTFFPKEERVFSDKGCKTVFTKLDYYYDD
Chain of NADPH oxidase 5 (Homo sapiens) (Q96PH1 whole entry, looked up): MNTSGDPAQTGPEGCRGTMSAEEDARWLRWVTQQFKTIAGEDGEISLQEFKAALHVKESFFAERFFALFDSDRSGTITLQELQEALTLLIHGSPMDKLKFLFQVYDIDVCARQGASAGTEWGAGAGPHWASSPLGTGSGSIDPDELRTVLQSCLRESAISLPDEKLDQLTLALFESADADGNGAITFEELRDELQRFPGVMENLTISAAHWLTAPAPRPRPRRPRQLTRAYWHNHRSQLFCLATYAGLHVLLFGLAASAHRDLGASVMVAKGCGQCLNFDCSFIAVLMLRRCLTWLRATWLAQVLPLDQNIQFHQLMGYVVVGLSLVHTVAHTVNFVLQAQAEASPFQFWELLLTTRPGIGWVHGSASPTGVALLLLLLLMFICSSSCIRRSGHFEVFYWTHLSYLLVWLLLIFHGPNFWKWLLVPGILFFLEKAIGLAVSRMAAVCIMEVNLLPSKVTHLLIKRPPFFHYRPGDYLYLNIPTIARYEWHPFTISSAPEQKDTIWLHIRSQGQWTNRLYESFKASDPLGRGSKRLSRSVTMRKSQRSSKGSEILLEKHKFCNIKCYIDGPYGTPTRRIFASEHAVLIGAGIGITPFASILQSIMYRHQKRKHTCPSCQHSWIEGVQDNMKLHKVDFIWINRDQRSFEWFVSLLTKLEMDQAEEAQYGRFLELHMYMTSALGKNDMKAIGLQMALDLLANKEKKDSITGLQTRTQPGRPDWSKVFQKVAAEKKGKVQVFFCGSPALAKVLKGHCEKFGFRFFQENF
Chain of Streptavidin (Streptomyces avidinii) (P22629 whole entry, looked up): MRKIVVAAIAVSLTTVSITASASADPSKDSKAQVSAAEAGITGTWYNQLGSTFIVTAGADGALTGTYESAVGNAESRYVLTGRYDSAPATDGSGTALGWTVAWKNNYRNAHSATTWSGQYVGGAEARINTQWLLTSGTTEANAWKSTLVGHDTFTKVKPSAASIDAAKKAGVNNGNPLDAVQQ

In the case of `COc1cc2c(cc1O)C(c1cccs1)N(C)CC2` (stereo not given), the composite z-score in experiment [1] is -0.289; in experiment [6], -1.17; in [7], -0.218; in experiment [8] it was -1.19; in experiment [9], -0.597; in experiment [10], -0.44. In addition, in experiment [12], the composite z-score is -0.103. In addition, the z-score in experiment [2] was -0.0812 (inactive); in experiment [3], 0.134 (inactive); in experiment [4], -0.374 (inactive); in [5], -0.0678 (inactive); in [11] it was 0.158 (inactive); in experiment [13], 4.23 (inactive). For the same molecule, the z-score in [14] was 1.17 (inactive); in experiment [15], -0.0863 (inactive); in experiment [16], 0.352 (inactive); in experiment [17], -0.331; in experiment [18] it was -4.66 (inactive); in [19], -2.71 (inactive). Moreover, the z-score in experiment [20] was -2.33.
With `[N-]=[N+]=Nc1ccccc1[C@@H]1OC(c2ccc(OCCCO)cc2)=N[C@]1(CCS(=O)(=O)c1ccccc1)C(N)=O`, the composite z-score was 0.903 in experiment [1]; 2.03 in experiment [6]; 0.207 in experiment [7]; 0.641 in [8]; 0.91 in [9]; -0.398 in experiment [10]. The same molecule registered a composite z-score in experiment [12] of 0.572. Also, the z-score in experiment [2] is -1.12 (inactive); in experiment [3], 0.378 (inactive); in experiment [4], 0.218 (inactive); in experiment [5] it was -1.09 (inactive); in [11] it was 0.307 (inactive); in experiment [13], 29.1 (active). In addition, the z-score in experiment [14] is 26.1 (active); in [15], 1.26 (inactive); in [16], 5.2 (inactive); in experiment [17], 0.0742; in experiment [18] it was -1.8 (inactive); in experiment [19], 2.14 (inactive). Moreover, in experiment [20], the z-score was determined as 0.903.
As to `CN(C)CCCCCCNC(=O)[C@H]1C[C@H]2C(=O)N3CCC[C@H]3C(=O)N2[C@H]1c1ccc(O)cc1`, the composite z-score is 0.899 in experiment [1]; 0.192 in experiment [6]; 0.019 in [7]; 1.95 in [8]; -0.118 in [9]; 2.04 in experiment [10]. In experiment [12], the composite z-score amounted to 0.0811. In addition, the z-score in experiment [2] is -0.865 (inactive); in experiment [3], 0.332 (inactive); in experiment [4] it was -0.268 (inactive); in experiment [5], -0.933 (inactive); in [11] it was 1.47 (inactive); in [13], 0.89 (inactive). In addition, the z-score in [14] was 0.326 (inactive); in experiment [15], -0.664 (inactive); in [16], 0.253 (inactive); in [17], -0.549; in [18], 0.544 (inactive); in [19], -1.28 (inactive). Further, in experiment [20], the z-score was -0.0199.
`C=CCNC(=O)[C@@H]1[C@H]2C(=O)O[C@H](c3ccccc3)[C@H](c3ccccc3)N2[C@H](c2ccccc2OCCO)[C@@]12C(=O)N(C(=O)OCCOC)c1ccccc12`: the composite z-score in experiment [1] was 0.562; in experiment [6], 0.209; in experiment [7], -0.0259; in experiment [8], 0.226; in experiment [9] it was 0.603; in [10] it was 2.17. In experiment [12], this molecule yielded a composite z-score of 0.238. In addition, the z-score in experiment [2] was -4.46 (inactive); in [3] it was 1.23 (inactive); in experiment [4] it was 0.204 (inactive); in experiment [5] it was -0.768 (inactive); in experiment [11] it was -0.91 (inactive); in experiment [13], 2.92 (inactive). Besides, the z-score is 1.24 (inactive) in experiment [14]; -0.693 (inactive) in experiment [15]; 1.05 (inactive) in experiment [16]; -0.458 in experiment [17]; 1.88 (inactive) in experiment [18]; -0.691 (inactive) in [19]. The z-score in experiment [20] was -0.1.
